SMILES strings stand for the structures. Hit rate of the full screen: of about 66,000 compounds, about 960 (1.5%) showed an effect of 50% or more. Shown is part of a subset that was picked to be rich in strong results.

This assay deals with Trypanosoma brucei. The experiment in a line: Trypanosoma brucei 72 hour study. It is filed as functional, organism-based. Also noted: scale not given: in the data most compounds retested in dose-response had high values.

Take `CCOc1ccc(CN[C@@H]2COC[C@H]2c2ccc(F)cc2)cc1.O=C(O)CC(O)(CC(=O)O)C(=O)O`: the “Percent Effect” value (30.3 µM, […]) is -47.65%.

As to `COCCN1C[C@H]2CC[C@@H]1CN(C(=O)CCn1cc(Cl)cn1)C2`, the “Percent Effect” value (30.3 µM, […]) is reported as 4.772%.

Consider `Cc1nc2c(c(NCc3nc4ccccc4s3)n1)CCNCC2`, for which, under “30.3 µM, […]”, the “Percent Effect” value is recorded as 53.81%.

Turning to `Cc1nc2c(c(NCC3Cc4ccccc4CN3C)n1)CCNCC2` (stereo unspecified), the “Percent Effect” value (30.3 µM, […]) came out at 15.13%.

With `Cc1nc2c(c(NCc3ccc(-c4ccccn4)s3)n1)CCNCC2`, the “Percent Effect” value (30.3 µM, […]) was 42.43%.

On to `Cc1nc(CNc2nc(-c3ccco3)nc3c2CCNCC3)n[nH]1`, for which, for the setting “30 µM, 30.03 µM”, the “Percent Effect” value is recorded as 14.93%.

As to `Cc1nc2c(c(NCC(O)c3ccccc3Cl)n1)CCNCC2` (stereo unspecified), for the setting “30 µM, 30.03 µM”, the “Percent Effect” value was -31.73%.

Consider `Cc1nc2c(c(NCc3cc4ccccc4s3)n1)CCNCC2`, for which, under “30.3 µM, […]”, the “Percent Effect” value was 99.88%.

Consider `CC(C)CN1CCO[C@H]2CCN(c3cnccn3)CC[C@@H]21.O=C(O)C(F)(F)F`, for which, for the setting “30.3 µM, […]”, the “Percent Effect” value is given as -43.11%.

Consider `CCCS(=O)(=O)N1C[C@H]2C[C@H](C(=O)N3CCCC3)[C@@H](C1)O2`, for which, for the setting “30.3 µM, […]”, the “Percent Effect” value is listed as -3.417%.

For `Cc1occc1C(=O)N1C[C@@H]2OCCN(C(C)C)[C@@H]2C1.O=C(O)C(F)(F)F`, the “Percent Effect” value (30 µM, 30.03 µM) is given as 5.268%.

`CS(=O)(=O)N1CCN(CC(O)COc2ccc(Cl)cc2)CC1` (stereo unspecified): the “Percent Effect” value (10 µM) is listed as -47.15%.

As for `Cc1csc(CN2CCC[C@]3(C[C@@H](OCC4CC4)CO3)C2)n1.O=C(O)C(F)(F)F`, the “Percent Effect” value (30 µM, 30.03 µM) is given as -17.53%.

With `Cc1cc(F)ccc1CN1CCC(O)(CN2CCCCC2)C1` (stereo unspecified), the “Percent Effect” value (30 µM, 30.03 µM) is on record as -52.45%.

Turning to `Cc1cc(F)ccc1CN1CCCC(O)(CN2CCCC2)C1` (stereo unspecified), where the note is “30.3 µM, […]”, the “Percent Effect” value was found to be 54.93%.

Turning to `OC1(CN2CCCC2)CCCN(Cc2ccc(F)cc2Cl)C1` (stereo unspecified), under “30 µM, 30.03 µM”, the “Percent Effect” value was -4.937%.

Turning to `CN(C)CCN(Cc1ccccn1)Cc1ccnn1C1CCCCO1.O=C(O)CC(O)(CC(=O)O)C(=O)O` (stereo unspecified), the “Percent Effect” value (30.3 µM, […]) is recorded as -14.13%.

Take `Cn1nnc2c1C(COCC1CC1)CN(Cc1ccoc1)C2.O=C(O)C(F)(F)F` (stereo unspecified): for the setting “30 µM, 30.03 µM”, the “Percent Effect” value was found to be 5.795%.

`CCNc1ccnc(N2Cc3cnn(Cc4ccc(F)cc4)c3C2)n1`: for the setting “30 µM, 30.03 µM”, the “Percent Effect” value is 57.35%.

Turning to `Fc1ccc(Cn2ncc3c2CN(c2ncccn2)C3)cc1`, under “30 µM, 30.03 µM”, the “Percent Effect” value is 2.324%.

Take `Cc1ccnc(N2Cc3cnn(Cc4ccc(F)cc4)c3C2)n1`: under “30 µM, 30.03 µM”, the “Percent Effect” value is -9.847%.

For `Cc1cc(C)nc(N2Cc3cnn(Cc4ccc(F)cc4)c3C2)n1`, the “Percent Effect” value (30 µM, 30.03 µM) worked out at 3.465%.

On to `CNc1cc(C)nc(N2Cc3cnn(Cc4ccc(F)cc4)c3C2)n1`, for which the “Percent Effect” value (30 µM, 30.03 µM) worked out at 98.86%.

Turning to `Cc1nc(N2Cc3cnn(Cc4ccc(F)cc4)c3C2)no1`, the “Percent Effect” value (30 µM, 30.03 µM) was 12.66%.

Regarding `CC(C)c1nn(C)c(Cl)c1CNCc1ccc(N(C)C)nc1.Cl`, the “Percent Effect” value (30.3 µM, […]) is 12.78%.

For the compound `CC(C)CN1CCC2(CCN(Cc3ccc(F)cc3)CC2)C1=O.O=C(O)C(F)(F)F`, for the setting “30.3 µM, […]”, the “Percent Effect” value is given as 15.86%.

Consider `Cc1cccc(CN2CCCC2c2cccc(Nc3nccs3)n2)c1` (stereo unspecified), for which, for the setting “30.3 µM, […]”, the “Percent Effect” value came to 33.44%.

For the compound `Cc1cc(C2CCCN2Cc2cc(-c3ccco3)on2)on1` (stereo unspecified), the “Percent Effect” value (30 µM, 30.03 µM) is given as -36.29%.

`Cc1nccc(C2CCCCN2Cc2cccc(F)c2)n1` (stereo unspecified): the “Percent Effect” value (30.3 µM, […]) is listed as -5.435%.

For the compound `Cc1cccc(CN2CCCCC2c2n[nH]cc2-c2cc(C)no2)c1.Cl` (stereo unspecified), the “Percent Effect” value (30.3 µM, […]) came out at 54.66%.

Turning to `Cc1cccc(CN2CCCC2c2cccc(CCC(=O)O)n2)c1` (stereo unspecified), the “Percent Effect” value (30.3 µM, […]) is reported as -27.55%.

Turning to `Cc1nc(C2CN(Cc3ccccc3C)CCO2)no1` (stereo unspecified), the “Percent Effect” value (30.3 µM, […]) is listed as -23.18%.

Consider `CN(CC1(O)CCCN(c2ccccn2)C1)C(=O)CCc1cccs1` (stereo unspecified), for which, for the setting “30.3 µM, […]”, the “Percent Effect” value turned out to be 19.98%.

Turning to `Cc1ccc(CN(CCCN2CCOCC2)Cc2cnn(C)c2)o1.O=C(O)CC(O)(CC(=O)O)C(=O)O`, the “Percent Effect” value (30.3 µM, […]) was -8.498%.

On to `O=C(NC1CCCC1)C1Cc2nc(-c3ccsc3)sc2N1CC1CC1` (stereo unspecified), for which the “Percent Effect” value (30.3 µM, […]) is on record as 33.5%.

On to `CC(C)C(=O)NC1CC2(CCN(CC(=O)N(C)C)CC2)c2ccccc21.O=C(O)C(F)(F)F` (stereo unspecified), for which, under “30.3 µM, […]”, the “Percent Effect” value is given as -88.42%.

Consider `Cc1cc(F)ccc1S(=O)(=O)NCC(O)c1cccn1C` (stereo unspecified), for which the “Percent Effect” value (30.3 µM, […]) is listed as 2.147%.

As to `CCOc1ccc(Cl)cc1C1CCCCN1.Cl` (stereo unspecified), for the setting “30 µM, 30.03 µM”, the “Percent Effect” value is -10.24%.

As for `Cn1ncc2c1CCCC2NCc1cccnc1` (stereo unspecified), under “30 µM, 30.03 µM”, the “Percent Effect” value is -8.249%.

Regarding `CN(C(=O)Cc1ccc(NC(=O)NC2CCC2)cc1)c1ccccc1`, under “30 µM, 30.03 µM”, the “Percent Effect” value is reported as -6.814%.

Take `Cc1cc(O)ccc1-c1cc(-c2cnn(C)c2C2CC2)c(C#N)c(N)n1`: for the setting “30.3 µM, […]”, the “Percent Effect” value was found to be 53.81%.

Take `CN1CC[C@]2(CN(CC3CCOC3)C[C@H]2c2ccccc2)C1=O.O=C(O)C(F)(F)F` (stereo partly specified): the “Percent Effect” value (30.3 µM, […]) is on record as -23.92%.

Take `Cc1cccc(CNCC2COC3(CCCCC3)O2)c1C` (stereo unspecified): where the note is “30 µM, 30.03 µM”, the “Percent Effect” value turned out to be -30.8%.

In the case of `Cc1ccc(N2CC[C@H](OCC3CC3)[C@@H]2Cc2cnn(C)c2)nn1`, the “Percent Effect” value (30 µM, 30.03 µM) came to 51.55%.

Consider `CSc1ccc(C(CN)N2CCc3sccc3C2)cc1` (stereo unspecified), for which, under “30 µM, 30.03 µM”, the “Percent Effect” value is listed as -3.703%.

Take `O=C(O)C1CCCN1c1nc(-c2ccc(Cl)c(Cl)c2)cc(C(F)(F)F)n1` (stereo unspecified): the “Percent Effect” value (30 µM, 30.03 µM) is -7.275%.

The record behind these values is ChEMBL document CHEMBL3988442, “University of Dundee, Small-Polar-MMV Screening Library” (2021).
